Source: PubChem BioAssay (NCATS)
Values joined by “and” are separate entries in the source; they are usually repeats but may differ in a detail not shown here. Equal entries are not always repeated. Inconclusive results are not listed. Where a call stands in place of a potency, no number is given. Values without a mark were called inactive. Active and inactive are the calls of the source. Calls follow the shape of the dose curve; as a rule, active = well fitted inhibition curve with a large enough effect; inconclusive = small, poorly fitted or top-dose-only effect; inactive = flat fitted curve, though single readings scatter.

How the values were obtained:
[1] = qHTS profiling for inhibitors of Plasmodium falciparum proliferation (AID 504749); as to all read-outs here: nearly all actives have a fitted effect of over 60% in size; conditions: P. falciparum in erythrocytes, SYBR Green DNA, 72 h; for activity, negative = inhibition: at 28.7 µM (top of the series)
Outline: (§1)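 Readout was DNA-dye fluorescence from lysed cultures, ex 485/em 535 nm. Parasitized red cells had grown 72 h with compound; data scaled between 0.29 uM artemisinin and DMSO wells and corrected using vehicle-only plates.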

3D7 = experiment: as above; conditions: P. falciparum in erythrocytes, SYBR Green DNA, 72 h; series mostly up to 28.7 µM
Outline: as §1

7G8 = experiment: as above; conditions: P. falciparum in erythrocytes, SYBR Green DNA, 72 h; series mostly up to 28.7 µM
Outline: as §1

AA1029 = experiment: as above; conditions: P. falciparum in erythrocytes, SYBR Green DNA, 72 h; series mostly up to 28.7 µM
Outline: as §1

AS120 = experiment: as above; conditions: P. falciparum in erythrocytes, SYBR Green DNA, 72 h; series mostly up to 28.7 µM
Outline: as §1

ATS189 = experiment: as above; conditions: P. falciparum in erythrocytes, SYBR Green DNA, 72 h; series mostly up to 28.7 µM
Outline: as §1

ATS95 = experiment: as above; conditions: P. falciparum in erythrocytes, SYBR Green DNA, 72 h; series mostly up to 28.7 µM
Outline: as §1

C2A = experiment: as above; conditions: P. falciparum in erythrocytes, SYBR Green DNA, 72 h; series mostly up to 28.7 µM
Outline: as §1

CP185 = experiment: as above; conditions: P. falciparum in erythrocytes, SYBR Green DNA, 72 h; series mostly up to 28.7 µM
Outline: as §1

CP191 = experiment: as above; conditions: P. falciparum in erythrocytes, SYBR Green DNA, 72 h; series mostly up to 28.7 µM
Outline: as §1

CP192 = experiment: as above; conditions: P. falciparum in erythrocytes, SYBR Green DNA, 72 h; series mostly up to 28.7 µM
Outline: as §1

CP194 = experiment: as above; conditions: P. falciparum in erythrocytes, SYBR Green DNA, 72 h; series mostly up to 28.7 µM
Outline: as §1

CP201 = experiment: as above; conditions: P. falciparum in erythrocytes, SYBR Green DNA, 72 h; series mostly up to 28.7 µM
Outline: as §1

CP203 = experiment: as above; conditions: P. falciparum in erythrocytes, SYBR Green DNA, 72 h; series mostly up to 28.7 µM
Outline: as §1

CP211 = experiment: as above; conditions: P. falciparum in erythrocytes, SYBR Green DNA, 72 h; series mostly up to 28.7 µM
Outline: as §1

CP215 = experiment: as above; conditions: P. falciparum in erythrocytes, SYBR Green DNA, 72 h; series mostly up to 28.7 µM
Outline: as §1

CP217 = experiment: as above; conditions: P. falciparum in erythrocytes, SYBR Green DNA, 72 h; series mostly up to 28.7 µM
Outline: as §1

CP237 = experiment: as above; conditions: P. falciparum in erythrocytes, SYBR Green DNA, 72 h; series mostly up to 28.7 µM
Outline: as §1
Potency is read from the fitted curve at half-maximal effect.

## Oc1cccc2cccnc12
[1]; parasite line A
  activity, negative = inhibition: 4.36%
[1]; parasite line B
  activity, negative = inhibition: -11.6%
3D7
  Potency: inactive
7G8
  Potency: inactive
AA1029
  Potency: inactive
AS120
  Potency: inactive
ATS189
  Potency: inactive
ATS95
  Potency: inactive
C2A
  Potency: inactive
CP185
  Potency: inactive
CP191
  Potency: inactive
CP192
  Potency: inactive
CP194
  Potency: inactive
CP201
  Potency: inactive
CP203
  Potency: inactive
CP211
  Potency: inactive
CP215
  Potency: inactive
CP217
  Potency: inactive
CP237
  Potency: inactive

## Clc1ccc(COC(Cn2ccnc2)c2ccc(Cl)cc2Cl)cc1 (stereo not drawn)
[1]; parasite line A
  Potency: 3.55 µM (active)
[1]; parasite line B
  Potency: 2.51 µM (active)
3D7
  Potency: 3.16 µM (active)
7G8
  Potency: 0.398 µM (active)
AA1029
  Potency: 4.47 µM (active)
AS120
  Potency: 1 µM (active)
ATS189
  Potency: 3.16 µM (active)
ATS95
  Potency: 3.98 µM (active)
C2A
  Potency: 11.2 µM (active)
CP185
  Potency: 8.91 µM (active)
CP191
  Potency: 3.16 µM (active)
CP192
  Potency: 6.01 µM (active)
CP194
  Potency: 6.75 µM (active)
CP201
  Potency: 15.1 µM (active)
CP203
  Potency: 4.26 µM (active)
CP211
  Potency: 9.53 µM (active)
CP215
  Potency: 4.78 µM (active)
CP217
  Potency: 2.51 µM (active)
CP237
  Potency: 1.26 µM (active)

## NCCc1cc(O)c(O)cc1O
[1]; parasite line A
  activity, negative = inhibition: 7.16%
[1]; parasite line B
  activity, negative = inhibition: 11.4%
3D7
  Potency: inactive
7G8
  Potency: inactive
AA1029
  Potency: inactive
AS120
  Potency: inactive
ATS189
  Potency: inactive
ATS95
  Potency: inactive
C2A
  Potency: inactive
CP185
  Potency: inactive
CP191
  Potency: inactive
CP192
  Potency: inactive
CP194
  Potency: inactive
CP201
  Potency: inactive
CP211
  Potency: inactive
CP215
  Potency: inactive
CP217
  Potency: inactive
CP237
  Potency: inactive

## CN1CCN(C(=O)O[C@H]2c3nccnc3C(=O)N2c2ccc(Cl)cn2)CC1
[1]; parasite line A
  activity, negative = inhibition: -9.31%
[1]; parasite line B
  activity, negative = inhibition: -0.974%
3D7
  Potency: inactive
7G8
  Potency: inactive
AA1029
  Potency: inactive
AS120
  Potency: inactive
ATS189
  Potency: inactive
ATS95
  Potency: inactive
C2A
  Potency: inactive
CP185
  Potency: inactive
CP191
  Potency: inactive
CP192
  Potency: inactive
CP194
  Potency: inactive
CP201
  Potency: inactive
CP211
  Potency: inactive
CP215
  Potency: inactive
CP217
  Potency: inactive
CP237
  Potency: inactive

## CCCC(C)(COC(N)=O)COC(=O)NC(C)C (stereo not drawn)
[1]; parasite line A
  activity, negative = inhibition: 8.09%
[1]; parasite line B
  activity, negative = inhibition: 15.9%
3D7
  Potency: inactive
7G8
  Potency: inactive
AA1029
  Potency: inactive
AS120
  Potency: inactive
ATS189
  Potency: inactive
ATS95
  Potency: inactive
C2A
  Potency: inactive
CP185
  Potency: inactive
CP191
  Potency: inactive
CP192
  Potency: inactive
CP194
  Potency: inactive
CP201
  Potency: inactive
CP203
  Potency: inactive
CP211
  Potency: inactive
CP215
  Potency: inactive
CP217
  Potency: inactive
CP237
  Potency: inactive

## CCCC1CCCCN1 (stereo not drawn)
[1]; parasite line A
  activity, negative = inhibition: 5.52%
[1]; parasite line B
  activity, negative = inhibition: 3.92%
3D7
  Potency: inactive
7G8
  Potency: inactive
AA1029
  Potency: inactive
AS120
  Potency: inactive
ATS189
  Potency: inactive
ATS95
  Potency: inactive
C2A
  Potency: inactive
CP185
  Potency: inactive
CP191
  Potency: inactive
CP192
  Potency: inactive
CP194
  Potency: inactive
CP201
  Potency: inactive
CP215
  Potency: inactive
CP217
  Potency: inactive
CP237
  Potency: inactive

## CC1OC(C)OC(C)O1 (stereo not drawn)
[1]; parasite line A
  activity, negative = inhibition: 8.9% and 17.9%
[1]; parasite line B
  activity, negative = inhibition: 12.4% and 13.9%
3D7
  Potency: inactive
7G8
  Potency: inactive
AA1029
  Potency: inactive
AS120
  Potency: inactive
ATS189
  Potency: inactive
ATS95
  Potency: inactive
C2A
  Potency: inactive
CP185
  Potency: inactive
CP191
  Potency: inactive
CP192
  Potency: inactive
CP194
  Potency: inactive
CP201
  Potency: inactive
CP211
  Potency: inactive
CP215
  Potency: inactive
CP217
  Potency: inactive
CP237
  Potency: inactive

## COc1ccc(C(CN(C)C)C2(O)CCCCC2)cc1 (stereo not drawn)
[1]; parasite line A
  activity, negative = inhibition: 4.2%
[1]; parasite line B
  activity, negative = inhibition: -12.5%
3D7
  Potency: inactive
7G8
  Potency: inactive
AA1029
  Potency: inactive
AS120
  Potency: inactive
ATS189
  Potency: inactive
ATS95
  Potency: inactive
C2A
  Potency: inactive
CP185
  Potency: inactive
CP191
  Potency: inactive
CP192
  Potency: inactive
CP201
  Potency: inactive
CP211
  Potency: inactive
CP215
  Potency: inactive
CP217
  Potency: inactive
CP237
  Potency: 7.08 µM (active)

## Oc1ccccc1-c1ccccc1
[1]; parasite line A
  activity, negative = inhibition: -2.25%
[1]; parasite line B
  activity, negative = inhibition: -2.09%
3D7
  Potency: inactive
7G8
  Potency: inactive
AA1029
  Potency: inactive
AS120
  Potency: inactive
ATS189
  Potency: inactive
ATS95
  Potency: inactive
C2A
  Potency: inactive
CP185
  Potency: inactive
CP191
  Potency: inactive
CP192
  Potency: inactive
CP194
  Potency: inactive
CP201
  Potency: inactive
CP211
  Potency: inactive
CP215
  Potency: inactive
CP217
  Potency: inactive
CP237
  Potency: inactive

## COc1ccccc1N1CCNCC1
[1]; parasite line A
  activity, negative = inhibition: -0.986%
[1]; parasite line B
  activity, negative = inhibition: 0.847%
3D7
  Potency: inactive
7G8
  Potency: inactive
AA1029
  Potency: inactive
AS120
  Potency: inactive
ATS189
  Potency: inactive
ATS95
  Potency: inactive
C2A
  Potency: inactive
CP185
  Potency: inactive
CP191
  Potency: inactive
CP192
  Potency: inactive
CP194
  Potency: inactive
CP201
  Potency: inactive
CP211
  Potency: inactive
CP215
  Potency: inactive
CP217
  Potency: inactive
CP237
  Potency: inactive

## NCC(O)c1ccc(O)cc1 (stereo not drawn)
[1]; parasite line A
  activity, negative = inhibition: 10.2%
[1]; parasite line B
  activity, negative = inhibition: 3.73%
3D7
  Potency: inactive
7G8
  Potency: inactive
AA1029
  Potency: inactive
AS120
  Potency: inactive
ATS189
  Potency: inactive
ATS95
  Potency: inactive
C2A
  Potency: inactive
CP185
  Potency: inactive
CP191
  Potency: inactive
CP192
  Potency: inactive
CP194
  Potency: inactive
CP201
  Potency: inactive
CP211
  Potency: inactive
CP215
  Potency: inactive
CP217
  Potency: inactive
CP237
  Potency: inactive

## CC[N+]1(C)CCCC(OC(=O)C(O)(c2ccccc2)c2ccccc2)C1 (stereo not drawn)
[1]; parasite line A
  activity, negative = inhibition: -4.88%
[1]; parasite line B
  activity, negative = inhibition: 2.86%
3D7
  Potency: inactive
7G8
  Potency: inactive
AA1029
  Potency: inactive
AS120
  Potency: inactive
ATS189
  Potency: inactive
ATS95
  Potency: inactive
C2A
  Potency: inactive
CP185
  Potency: inactive
CP191
  Potency: inactive
CP192
  Potency: inactive
CP194
  Potency: inactive
CP201
  Potency: inactive
CP203
  Potency: inactive
CP211
  Potency: inactive
CP215
  Potency: inactive
CP217
  Potency: inactive
CP237
  Potency: inactive
